We go through 36 compounds from PubChem BioAssay (NCI).

The panel holds about 79,000 compounds, 15% with a hit somewhere; the sample as a whole holds those more often. Calls of active or inactive are those of the source. No stated cut-off is given here; in the data, active means growth inhibition above about 70%; inactive means the rest.

This test is described as follows: NCI Yeast Anticancer Drug Screen. Data for the bub3 strain (AID 167). The following applies: S. cerevisiae bub3 mutant strain, at 11.0 µM, stronger effect = higher value. An outline of the steps: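 Yeast carrying a defined mutation is treated with each compound, and growth is compared with that of vehicle-exposed cells to give inhibition.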
With `C/C(=N\NC(=S)SCc1ccccc1)c1ccccn1`, the growth inhibition is 82% (active).

For the compound `CC[C@@]1(O)C(=O)OCc2c1cc1n(c2=O)Cc2cc3c(N)cccc3nc2-1`, the growth inhibition is -26% (inactive).

As for `CN(C)c1ccc(Sc2ccc3nc(N)nc(N)c3c2)cc1`, the growth inhibition is -20% (inactive).

Turning to `CC(=O)OCCOCNC(=S)N/N=C(\C)c1cnccn1`, the growth inhibition was 24% (inactive).

Turning to `COc1ccc(C2c3cc4c(cc3OC(C)(O)C2C)OCO4)c(OC)c1` (stereo unspecified), the growth inhibition was 1% (inactive).

Take `COc1cc(C2SCC(=O)N2c2ccc(-c3ccc(-n4c(-c5ccccc5)nc5ccccc5c4=O)cc3)cc2)cc(OC)c1OC` (stereo unspecified): the growth inhibition was 17% (inactive).

For `COc1ccc(Br)c(C(=O)Sc2nnnn2-c2cccc(Cl)c2)c1`, the growth inhibition is -22% (inactive).

In the case of `O=C(NNc1ccnc2cc(Cl)ccc12)/C(=C\c1ccccc1Cl)NC(=O)c1ccccc1`, the growth inhibition is 50% (inactive).

As to `CSC(=S)Nc1cccc(C)n1`, the growth inhibition is -3% (inactive).

`O=C(/C=C\c1ccc(Cl)cc1Cl)c1cccs1`: the growth inhibition is 38% (inactive).

For `COc1ccc(-c2cn(-c3ccc(I)cc3)c3ncnc(N)c23)cc1`, the growth inhibition is -3% (inactive).

Consider `CN(C)c1ccc(C(C#N)=C(C#N)C#N)cc1`, for which the growth inhibition was -5% (inactive).

As to `COc1cc(/C=C2\CCc3ccccc3C2=O)cc(OC)c1OC`, the growth inhibition was 32% (inactive).

`CC(C)/C(Cl)=N\OC(=O)Nc1cccc(Cl)c1`: the growth inhibition is 10% (inactive).

Regarding `NNC(=O)CCc1ccc2ccc3ccccc3c2c1`, the growth inhibition is -33% (inactive).

As for `COc1ccc(/C(C)=N/OC(=O)c2c(-c3ccccc3Cl)noc2C)cc1CN1CCOCC1`, the growth inhibition was -18% (inactive).

On to `C=CC(C)(O)CCC1C(=C)C(O)CC2C(C)(C)CCCC12C` (stereo unspecified), for which the growth inhibition is 1% (inactive).

With `S=C(Nc1ccc(Cl)c(Cl)c1)SCc1ccc2c(c1)OCO2`, the growth inhibition was 99% (active).

On to `S=C(Nc1ccc(Cl)cc1)SC1CCCCC1`, for which the growth inhibition is 25% (inactive).

As for `Nc1nc(-c2cccnc2)cc(-c2cc(-c3cccnc3)nc(N)n2)n1`, the growth inhibition is 0% (inactive).

For `COC1=CC(=O)C2C(C1=O)C(c1ccc(Cl)cc1)[C@@H]2C` (stereo partly specified), the growth inhibition is 99% (active).

As to `c1ccc(-c2nc3cccnc3s2)cc1`, the growth inhibition is 10% (inactive).

As to `O=[N+]([O-])c1cc(CCl)ccc1CCl`, the growth inhibition is 46% (inactive).

For `COc1ccc(/C=C2\SC(=S)N(/C=C/c3nc4ccccc4[nH]c3=O)C2=O)cc1OC`, the growth inhibition was 19% (inactive).

In the case of `CCCN(CCC)CC(O)c1cc(-c2ccc(Cl)cc2)nc2c(C)c(Cl)ccc12` (stereo unspecified), the growth inhibition is 99% (active).

Turning to `O=C(Nc1ccccc1)OCCc1ccc(Cl)c(Cl)c1`, the growth inhibition was 37% (inactive).

As to `CC(O)C(O)C(O)C(/C=N\Nc1ccccc1)=N/Nc1ccccc1` (stereo unspecified), the growth inhibition is 19% (inactive).

`C#CCCCc1ccccc1`: the growth inhibition is -25% (inactive).

As for `CC(=O)Cc1ccc[cH-]1.[Fe+2].c1cc[cH-]c1`, the growth inhibition was 7% (inactive).

In the case of `Cc1cc(I)ccc1N`, the growth inhibition was 11% (inactive).

For the compound `CC(C)(CN1CCCCC1)C(=O)CC(SCCS(=O)(=O)O)c1ccc(Br)cc1` (stereo unspecified), the growth inhibition is 17% (inactive).

For the compound `C[Si](C)(C)CNC(=O)OCc1ccccc1`, the growth inhibition was 35% (inactive).

Regarding `CC(C(=O)N1C(=O)N(C(=O)[C@H](C)C(O)c2ccccc2)[C@H](c2ccccc2)[C@H]1c1ccccc1)[C@@H](O)c1ccccc1` (stereo partly specified), the growth inhibition is 5% (inactive).

Turning to `Oc1cccc2c(Cl)ccnc12`, the growth inhibition was 98% (active).

Take `O=C1C=CC(=C(c2ccccc2)c2ccccc2)c2ccccc21`: the growth inhibition is 3% (inactive).

Regarding `S=C(S)NN1CCOCC1`, the growth inhibition was 31% (inactive).
